Laboratory results: the supplement of paper PMC6555819

What was measured:
Assay in all cases: PBM binding z-score (relative to random genomic background probes); higher = stronger binding; sequences stand for … in GC…GCGATTGACAGCGTAGAATGAAGG
[1] = test system: FXR:RXRa (NR concentration 270 nM, RXRa partner concentration 90 nM)
How it was run: (§1)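 Each nuclear receptor dimer, without ligand, was incubated for 1 h on custom Agilent 4×180K protein-binding microarrays. Binding was detected with antibodies against each partner (one per run), and scanned fluorescence was regression-normalized. The binding z-scores are referenced to random human genomic background probes.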

[2] = test system: LXRa:RXRa (NR concentration 270 nM, RXRa partner concentration 90 nM)
How it was run: as §1

[3] = test system: LXRa homodimer (NR concentration 270 nM)
How it was run: as §1

[4] = test system: LXRb:RXRa (NR concentration 270 nM, RXRa partner concentration 90 nM)
How it was run: as §1

[5] = test system: LXRb homodimer (NR concentration 270 nM)
How it was run: as §1

[6] = test system: PPARa:RXRa (NR concentration 270 nM, RXRa partner concentration 90 nM)
How it was run: as §1

[7] = test system: PPARg:RXRa (NR concentration 180 nM, RXRa partner concentration 90 nM)
How it was run: as §1

[8] = test system: PPARg:RXRa 270nM:90nM, anti-RXR (NR concentration 270 nM, RXRa partner concentration 90 nM)
How it was run: as §1

[9] = test system: PPARg:RXRa 30nM:10nM, anti-RXR (NR concentration 30 nM, RXRa partner concentration 10 nM)
How it was run: as §1

[10] = test system: PPARg:RXRa 90nM:30nM, anti-RXR (NR concentration 90 nM, RXRa partner concentration 30 nM)
How it was run: as §1

[11] = test system: PPARg:RXRa DBDmut IVT, anti-RXR (DBD mutation: RXRa K156A/R161A, NR concentration 270 nM, RXRa partner concentration 90 nM)
How it was run: as §1

[12] = test system: PPARg:RXRa IVT, anti-PPARg (NR concentration 270 nM, RXRa partner concentration 90 nM)
How it was run: as §1

[13] = test system: PPARg DBDmut:RXRa IVT, anti-PPARg (DBD mutation: PPARg1 K132A/R137A, NR concentration 270 nM, RXRa partner concentration 90 nM)
How it was run: as §1

[14] = test system: PPARg DBDmut IVT, anti-PPARg (DBD mutation: PPARg1 K132A/R137A, NR concentration 270 nM)
How it was run: as §1

[15] = test system: PPARg homodimer (NR concentration 180 nM)
How it was run: as §1

[16] = test system: PXR:RXRa (NR concentration 270 nM, RXRa partner concentration 90 nM)
How it was run: as §1

[17] = test system: PXR homodimer (NR concentration 270 nM)
How it was run: as §1

[18] = test system: RARa:RXR (NR concentration 270 nM, RXRa partner concentration 90 nM)
How it was run: as §1

[19] = test system: RARa homodimer (NR concentration 270 nM)
How it was run: as §1

[20] = test system: RARb:RXRa (NR concentration 270 nM, RXRa partner concentration 90 nM)
How it was run: as §1

Row | Sequence | PBM binding z-score [1] | PBM binding z-score [2] | PBM binding z-score [3] | PBM binding z-score [4] | PBM binding z-score [5] | PBM binding z-score [6] | PBM binding z-score [7] | PBM binding z-score [8] | PBM binding z-score [9] | PBM binding z-score [10] | PBM binding z-score [11] | PBM binding z-score [12] | PBM binding z-score [13] | PBM binding z-score [14] | PBM binding z-score [15] | PBM binding z-score [16] | PBM binding z-score [17] | PBM binding z-score [18] | PBM binding z-score [19] | PBM binding z-score [20]
1 | TAGCCTCGGTCAGATCGGGCCAGTATACGCTATA | -0.00556 | -0.383 | -0.622 | -0.821 | -0.951 | -0.586 | 0.128 | -0.706 | -0.684 | -1.07 | -1.11 | -0.335 | -0.636 | -1.63 | -1.18 | -0.533 | -1.31 | -0.301 | -1.52 | 1.78
2 | ACAGACAGGTGATGAAGGGAACTCAGGCTATCAT | -0.0225 | -0.0438 | -0.158 | -0.298 | -0.495 | -0.115 | 0.754 | 0.00384 | 0.0362 | -0.027 | 0.344 | 0.145 | 0.471 | -0.0521 | 0.0738 | -0.382 | 0.482 | -0.121 | 0.0733 | 0.0899
3 | TCATACAGGTAAAAGGTGAAAGTCGGTGTGGTAA | 1.87 | 1.87 | -0.0272 | 2.18 | 0.661 | 4.39 | 6.38 | 6.45 | 5.73 | 7.08 | 3.28 | 3.68 | 0.157 | 1.18 | 1.6 | 1.83 | 0.448 | 3.13 | 1.16 | 2.1
4 | TTTCGGAGGACACGAAAGGTCAGAGCTCGACATC | 3.67 | 4.36 | 4.05 | 3.47 | 0.13 | 3.77 | 1.9 | 2.77 | 0.718 | 1.71 | 0.372 | 2.08 | -0.0451 | 0.278 | 4.65 | 4.29 | 0.968 | 4.44 | 1.88 | 4.32
5 | TAGCCTAGGTCATGGGGCAGTATACCACGCGAAC | 4.95 | 3.44 | 0.357 | 3.37 | 0.499 | 4.39 | 5.11 | 4.52 | 1.89 | 3.69 | 1.45 | 3.74 | 0.479 | 0.305 | 1.67 | 1.78 | -0.439 | 3.21 | -0.03 | 3.79
6 | ACTAGCAGGCCAAGGGTTACTCAAGATTAGTCCG | 0.239 | 2.23 | -0.412 | 0.935 | -0.494 | 2.61 | 4.88 | 5.61 | 4.58 | 5.71 | 0.518 | 2.14 | -0.596 | -0.597 | 0.215 | 0.27 | -0.411 | 1.05 | -0.361 | 0.894
7 | CCTCGGAGGACAGAAGGTCAGAGCCGTCCGCTTT | 1.62 | 1.72 | 0.422 | 1.2 | -0.824 | 1.93 | -0.186 | 0.948 | -0.897 | 0.277 | 0.172 | -0.13 | -1.85 | -1.98 | 1.7 | 1.78 | -0.366 | 2.37 | 0.4 | 3.24
8 | ATCTCTAGGTAAAGATAGTTCTGTGAATGCAAAT | 0.34 | 0.239 | -0.054 | 0.231 | 0.796 | 0.344 | 0.505 | 0.243 | 0.378 | 0.389 | 2.5 | 1.5 | 0.815 | 1.19 | 0.736 | 0.067 | 0.184 | 0.347 | 0.978 | 0.117
